PubChem BioAssay (NCI)
About 83,000 compounds went through this panel and 20% of them were active in at least one assay; those are over-represented in the sample as a whole.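 Method: cells in 96-well plates; compound added at one concentration; 48 h incubation; percent growth measured; values under 10 scored active.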 Unmarked numbers belong to inactive results. Activity calls are given as the source filed them.

The molecules below were run on MDA-MB-435 melanoma (assay: NCI-60 one-dose screen, 48 h (100 = growth as untreated, 0 = no growth, -100 = all killed)). Conditions: 10 µM unless noted.
`CCC(=O)Nc1cc2c(cc1Cl)-c1ccccc1C2` was tested, and the growth was 113%. For `FC(F)(F)c1ccc(-c2cnc(-c3nn[nH]n3)nc2NC2CCCCCC2)cc1`, the growth was 43.1% [50 µM]. In the case of `CCn1cnc(C[C@H](NC(=O)[C@H](CCCCNC(=O)Nc2cc(C(F)(F)F)cc(C(F)(F)F)c2)NC(=O)Nc2cc(C(F)(F)F)cc(C(F)(F)F)c2)C(=O)OC)c1`, the growth is reported as -65.4% [100 µM] (active). For `O=c1ncc(-c2ccc(C(F)(F)F)cc2)c(NC2CCCCCC2)[nH]1`, the growth was 45.3%. For `Nc1nc(Nc2ccccc2SSc2ccccc2Nc2nc(N)nc(-c3cccc(Cl)c3)n2)nc(-c2cccc(Cl)c2)n1`, the growth was 101%. With `Cc1ccc2nc3c(n2c1)C(=O)C(=O)c1ccccc1-3` the growth was -69.6% (active). Work on `O=C1NC(=S)S/C1=C\c1cc(Br)ccc1O` yielded a growth of 105%. `O=C1OC2(c3ccccc31)c1ccccc1-c1ccccc12` was tested, and the growth was -26.9% (active). For `Cc1sc2nc(NCCc3cccs3)[nH]c(=O)c2c1C`, the growth was 84.2%. Work on `COc1cc(/C=N/OC(=O)Nc2ccccc2)cc(OC)c1OC` yielded a growth of 124%. `CSc1nc2nc3c(nc2c(=O)n1C)C(=O)c1ccccc1C3=O` was tested, and the growth was -83.6% (active). For `O=C(CNc1ccc2c(c1)C(=O)c1ccccc1C2=O)Nc1ccc2c(c1)C(=O)c1ccccc1C2=O`, the growth was -82.4% (active). `Nc1ccc2c(c1Br)Cc1ccccc1-2` showed a growth of 110%. For `c1ccc2c(-c3nc4ccccc4[nH]3)cccc2c1`, the growth was -19% (active). In the case of `O=C(O)c1ccc2cccnc2c1O`, the growth is reported as 10.1%. `Cc1ccc(-c2c3c(N)nc(-c4ccncc4)nc3nc3c2c(C)nn3-c2ccccc2)cc1` gave a growth of 31.4%. Work on `N#Cc1c(-c2ccccc2)cc(-c2ccccc2)n(CCCCCCC(=O)O)c1=O` yielded a growth of 102%. In the case of `CCCCCN(CCCCC)CCCNc1c2c(nc3ccc(Cl)cc13)CCCC2`, the growth is reported as 66.4%. With `Cc1cc(C)nc(NS(=O)(=O)c2ccc(Nc3nc4nc(SCc5ccccc5)nc(-c5ccc(O)cc5)c4c(=O)[nH]3)cc2)n1` the growth was 94.9%. `O=C1/C(=C/c2ccccc2Cl)CCc2ccccc21` showed a growth of 95.4%. `C/C(=C\CCc1ccoc1)CC/C=C(\C)CCCC1COC(=O)C1` (stereo not given) gave a growth of 88.8%. Molecule `CC1Cc2ccccc2N1C(=O)c1ccc(C(=O)c2ccccc2)cc1` (stereo not given) has a growth of 89.1%. For `COC(=O)[C@H](Cc1cn(C)cn1)NC(=O)[C@H](C)NC(=O)Nc1cc(C(F)(F)F)cc(C(F)(F)F)c1`, the growth was -86.7% [100 µM] (active). `N#Cc1ccccc1C#Cc1ccccc1C#Cc1ccc(OCCCCCCOc2ccc(C#Cc3ccccc3C#Cc3ccccc3C#N)cc2)cc1` was tested, and the growth was 107%. For `CC[N+](CCCCCCCCCC[N+](CC)(c1ccccn1)c1ccccn1)(c1ccccn1)c1ccccn1`, the growth was -15.1% (active). For `COc1ccc2c(c1)C(=Nc1cc(OC)c(OC)c(OC)c1)C(=O)N2`, the growth was 118%. For `O=C(/C=C/c1c(-c2ccccc2)[nH]c2ccccc12)S(=O)(=O)c1ccccc1`, the growth was 9.36% (active). For `O=c1ccn(C2CC=C(CO)O2)c(=O)[nH]1` (stereo not given), the growth was 106%. Work on `C=CCN(/C=C/CN(CC=C)CC=C)CC=C` yielded a growth of 105%. With `Cc1ccc2nc(-c3ccc(N(C)C)c(Br)c3)cn2c1` the growth was 63.4%. `CN(C)CCC(=O)Nc1ccc(-n2cc(-c3cccc(NC(=S)Nc4cccc(-c5cn(-c6ccc(NC(=O)CCN(C)C)cc6)nn5)c4)c3)nn2)cc1` was tested, and the growth was 110%. For `C[C@]12CC[C@H](O)CC1=CC[C@@H]1[C@@H]2CC[C@]2(C)C(c3cccnc3)=CC[C@@H]12`, the growth was 19.8%. In the case of `CCCCCCC(CC#N)(CCC)CCCC` (stereo not given), the growth is reported as 103%. With `CCOC(=O)c1sc(NC(=O)COc2cccc(/C=C3\CCc4cc(OC)ccc4C3=O)c2)nc1C` the growth was 8.01% (active). For `Cc1ccc(S(=O)(=O)N2CCN(C(=O)CSc3nc4ccc(C)cc4[nH]3)CC2)cc1`, the growth was 109%. Work on `CCOC(=O)c1cnc2c(C)cc(C)cc2c1NCCCN(C)C` yielded a growth of 32.3%. With `Cc1ccc(C(NC(=O)c2ccccc2)c2ccc3cccnc3c2O)cc1` (stereo not given) the growth was 30%. `COc1ccc(C(=O)COc2ccc(/C=C3\Oc4ccc5ccccc5c4C3=O)cc2)cc1` gave a growth of 101%. Molecule `CCOC(=O)CCC(=O)O[C@H]1[C@H](O[C@@H]2[C@@H](C)[C@H](O[C@H]3C[C@@](C)(OC)[C@@H](O)[C@H](C)O3)[C@@H](C)C(=O)O[C@H](CC)[C@@](C)(O)[C@H](O)[C@@H](C)C(=O)[C@H](C)C[C@@]2(C)O)O[C@H](C)C[C@@H]1N(C)C` has a growth of 105%. For `COc1ccc(-c2ccc(O)c(C(=O)/C=C/c3cc(OC)c(OC)c(OC)c3)c2)cc1`, the growth was 64.6%.

The molecules below were run on SW-620 colon in the same assay as above. Conditions: 10 µM unless noted.
`CCC(=O)Nc1cc2c(cc1Cl)-c1ccccc1C2` showed a growth of 101%. `FC(F)(F)c1ccc(-c2cnc(-c3nn[nH]n3)nc2NC2CCCCCC2)cc1` was tested, and the growth was 41.2% [50 µM]. `CCn1cnc(C[C@H](NC(=O)[C@H](CCCCNC(=O)Nc2cc(C(F)(F)F)cc(C(F)(F)F)c2)NC(=O)Nc2cc(C(F)(F)F)cc(C(F)(F)F)c2)C(=O)OC)c1` was tested, and the growth was -40.9% [100 µM] (active). `O=c1ncc(-c2ccc(C(F)(F)F)cc2)c(NC2CCCCCC2)[nH]1` gave a growth of 46.5%. `Nc1nc(Nc2ccccc2SSc2ccccc2Nc2nc(N)nc(-c3cccc(Cl)c3)n2)nc(-c2cccc(Cl)c2)n1` showed a growth of 104%. With `Cc1ccc2nc3c(n2c1)C(=O)C(=O)c1ccccc1-3` the growth was -80.5% (active). `O=C1NC(=S)S/C1=C\c1cc(Br)ccc1O` showed a growth of 97.6%. `O=C1OC2(c3ccccc31)c1ccccc1-c1ccccc12` gave a growth of 78.4%. `Cc1sc2nc(NCCc3cccs3)[nH]c(=O)c2c1C` showed a growth of 96.4%. With `COc1cc(/C=N/OC(=O)Nc2ccccc2)cc(OC)c1OC` the growth was 108%. In the case of `CSc1nc2nc3c(nc2c(=O)n1C)C(=O)c1ccccc1C3=O`, the growth is reported as -55.7% (active). For `O=C(CNc1ccc2c(c1)C(=O)c1ccccc1C2=O)Nc1ccc2c(c1)C(=O)c1ccccc1C2=O`, the growth was -89.9% (active). Work on `Nc1ccc2c(c1Br)Cc1ccccc1-2` yielded a growth of 98.1%. With `c1ccc2c(-c3nc4ccccc4[nH]3)cccc2c1` the growth was 16.8%. For `O=C(O)c1ccc2cccnc2c1O`, the growth was 26.1%. Molecule `Cc1ccc(-c2c3c(N)nc(-c4ccncc4)nc3nc3c2c(C)nn3-c2ccccc2)cc1` has a growth of 39.5%. For `N#Cc1c(-c2ccccc2)cc(-c2ccccc2)n(CCCCCCC(=O)O)c1=O`, the growth was 103%. `CCCCCN(CCCCC)CCCNc1c2c(nc3ccc(Cl)cc13)CCCC2` gave a growth of 33.5%. Molecule `Cc1cc(C)nc(NS(=O)(=O)c2ccc(Nc3nc4nc(SCc5ccccc5)nc(-c5ccc(O)cc5)c4c(=O)[nH]3)cc2)n1` has a growth of 101%. `O=C1/C(=C/c2ccccc2Cl)CCc2ccccc21` showed a growth of 110%. With `C/C(=C\CCc1ccoc1)CC/C=C(\C)CCCC1COC(=O)C1` (stereo not given) the growth was 103%. With `CC1Cc2ccccc2N1C(=O)c1ccc(C(=O)c2ccccc2)cc1` (stereo not given) the growth was 95.1%. In the case of `COC(=O)[C@H](Cc1cn(C)cn1)NC(=O)[C@H](C)NC(=O)Nc1cc(C(F)(F)F)cc(C(F)(F)F)c1`, the growth is reported as -27.4% [100 µM] (active). `N#Cc1ccccc1C#Cc1ccccc1C#Cc1ccc(OCCCCCCOc2ccc(C#Cc3ccccc3C#Cc3ccccc3C#N)cc2)cc1` gave a growth of 96.6%. Work on `CC[N+](CCCCCCCCCC[N+](CC)(c1ccccn1)c1ccccn1)(c1ccccn1)c1ccccn1` yielded a growth of 10.1%. Molecule `COc1ccc2c(c1)C(=Nc1cc(OC)c(OC)c(OC)c1)C(=O)N2` has a growth of 102%. Molecule `O=C(/C=C/c1c(-c2ccccc2)[nH]c2ccccc12)S(=O)(=O)c1ccccc1` has a growth of 39.8%. `O=c1ccn(C2CC=C(CO)O2)c(=O)[nH]1` (stereo not given) gave a growth of 103%. `C=CCN(/C=C/CN(CC=C)CC=C)CC=C` was tested, and the growth was 102%. `Cc1ccc2nc(-c3ccc(N(C)C)c(Br)c3)cn2c1` was tested, and the growth was 100%. Molecule `CN(C)CCC(=O)Nc1ccc(-n2cc(-c3cccc(NC(=S)Nc4cccc(-c5cn(-c6ccc(NC(=O)CCN(C)C)cc6)nn5)c4)c3)nn2)cc1` has a growth of 17.4%. `C[C@]12CC[C@H](O)CC1=CC[C@@H]1[C@@H]2CC[C@]2(C)C(c3cccnc3)=CC[C@@H]12` gave a growth of 72.7%. `CCCCCCC(CC#N)(CCC)CCCC` (stereo not given) gave a growth of 107%. With `CCOC(=O)c1sc(NC(=O)COc2cccc(/C=C3\CCc4cc(OC)ccc4C3=O)c2)nc1C` the growth was 36.4%. Work on `Cc1ccc(S(=O)(=O)N2CCN(C(=O)CSc3nc4ccc(C)cc4[nH]3)CC2)cc1` yielded a growth of 102%. `CCOC(=O)c1cnc2c(C)cc(C)cc2c1NCCCN(C)C` gave a growth of 30.3%. For `Cc1ccc(C(NC(=O)c2ccccc2)c2ccc3cccnc3c2O)cc1` (stereo not given), the growth was 31.3%. Molecule `COc1ccc(C(=O)COc2ccc(/C=C3\Oc4ccc5ccccc5c4C3=O)cc2)cc1` has a growth of 94.6%. `CCOC(=O)CCC(=O)O[C@H]1[C@H](O[C@@H]2[C@@H](C)[C@H](O[C@H]3C[C@@](C)(OC)[C@@H](O)[C@H](C)O3)[C@@H](C)C(=O)O[C@H](CC)[C@@](C)(O)[C@H](O)[C@@H](C)C(=O)[C@H](C)C[C@@]2(C)O)O[C@H](C)C[C@@H]1N(C)C` was tested, and the growth was 107%. Work on `COc1ccc(-c2ccc(O)c(C(=O)/C=C/c3cc(OC)c(OC)c(OC)c3)c2)cc1` yielded a growth of 88.6%.
